Reference: PubChem BioAssay AID1159580 (chemical genetic matrix, 2015)
Out of some 5,500 compounds screened, about 2,000 (36%) were called active. Another 18% or so got no clear call; they are omitted. Rule as the data show it: active = normalized growth mostly below about 0.91 (no sharp cut-off); inconclusive = no clear call, values can overlap the other calls; inactive = mostly above about 0.92. The list shows a part of the results.

Test: chemical genetic growth profiling, strain panel (AID 1159580);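 also: tested at 20 µM; growth read once vehicle control cultures reached saturation at 30 °C; 1 = growth at the plate median or of vehicle wells; lower values mean less growth of the strain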
Conditions: growth OD

Measured: normalized growth

CC(=O)Oc1cccc2c1C(=O)c1c(OC(C)=O)cc(C(=O)O)cc1C2=O
active: S. cerevisiae deletion strains, locus YKL160W, strain elf1, hits give low values 0.901 | S. cerevisiae deletion strains, locus YKR001C, strain vps1, hits give low values 0.174 | S. cerevisiae deletion strains, locus YKR026C, strain gcn3, hits give low values 0.908 | S. cerevisiae deletion strains, locus YLL001W, strain dnm1, hits give low values 0.901 | S. cerevisiae deletion strains, locus YLL026W, hits give low values 0.917 | S. cerevisiae deletion strains, locus YLR027C, strain aat2, hits give low values 0.92 | S. cerevisiae deletion strains, locus YLR102C, strain apc9, hits give low values 0.589 | S. cerevisiae deletion strains, locus YLR221C, strain rsa3, hits give low values 0.898 | S. cerevisiae deletion strains, locus YLR258W, strain gsy2, hits give low values 0.909 | S. cerevisiae deletion strains, locus YLR268W, strain sec22, hits give low values 0.39 | S. cerevisiae deletion strains, locus YLR342W, strain FKS1, hits give low values 0.891 | S. cerevisiae deletion strains, locus YLR371W, strain rom2, hits give low values 0.433 | S. cerevisiae deletion strains, locus YLR418C, strain cdc73, hits give low values 0.28 | S. cerevisiae deletion strains, locus YML032C, strain rad52, hits give low values 0.392 | S. cerevisiae deletion strains, locus YML124C, strain tub3, hits give low values 0.537 | S. cerevisiae deletion strains, locus YMR058W, strain fet3, hits give low values 0.806 | S. cerevisiae deletion strains, locus YMR078C, strain ctf18, hits give low values 0.826 | S. cerevisiae deletion strains, locus YMR223W, strain ubp8, hits give low values 0.301 | S. cerevisiae deletion strains, locus YNL071W, strain lat1, hits give low values 0.901 | S. cerevisiae deletion strains, locus YNL307C, strain MCK1, hits give low values 0.221 | S. cerevisiae deletion strains, locus YNL322C, strain KRE1 (second series), hits give low values 0.887 | S. cerevisiae deletion strains, locus YNR052C, strain pop2, hits give low values 0.135 | S. cerevisiae deletion strains, locus YOL012C, strain htz1 2.42 [resistant] | S. cerevisiae deletion strains, locus YOL147C, strain pex11, hits give low values 0.433 | S. cerevisiae deletion strains, locus YOR136W, strain idh2, hits give low values 0.498 | S. cerevisiae deletion strains, locus YOR144C, strain elg1, hits give low values 0.609 | S. cerevisiae deletion strains, locus YOR265W, strain rbl2, hits give low values 0.918 | S. cerevisiae deletion strains, locus YOR316C, strain cot1, hits give low values 0.433 | S. cerevisiae deletion strains, locus YPL051W, strain arl3, hits give low values 0.867 | S. cerevisiae deletion strains, locus YPL240C, strain hsp82, hits give low values 0.909 | S. cerevisiae deletion strains, locus YPR119W, strain clb2, hits give low values 0.63 | S. cerevisiae deletion strains, locus YPR163C, strain tif3, hits give low values 0.359 | S. cerevisiae deletion strains, locus YPR167C, strain met16, hits give low values 0.309 | S. cerevisiae deletion strains, strain wtn01, hits give low values 0.22
inactive: S. cerevisiae deletion strains, locus YJR075W, strain HOC1, hits give low values 0.994 | S. cerevisiae deletion strains, locus YKL009W, strain mrt4, hits give low values 0.986 | S. cerevisiae deletion strains, locus YKL068W, hits give low values 0.993 | S. cerevisiae deletion strains, locus YKL085W, strain MDH1 (second series), hits give low values 1 | S. cerevisiae deletion strains, locus YKL085W, strain MDH1, hits give low values 1 | S. cerevisiae deletion strains, locus YKL190W, strain CNB1, hits give low values 0.986 | S. cerevisiae deletion strains, locus YKR091W, strain srl3, hits give low values 0.944 | S. cerevisiae deletion strains, locus YLL041C, strain sdh2, hits give low values 0.954 | S. cerevisiae deletion strains, locus YLR039C, strain RIC1, hits give low values 1.02 | S. cerevisiae deletion strains, locus YLR058C, strain SHM2, hits give low values 1 | S. cerevisiae deletion strains, locus YLR113W, strain HOG1, hits give low values 1 | S. cerevisiae deletion strains, locus YLR262C, strain YPT6 (second series), hits give low values 0.891 | S. cerevisiae deletion strains, locus YLR262C, strain YPT6, hits give low values 1.05 | S. cerevisiae deletion strains, locus YLR320W, strain mms22, hits give low values 0.908 | S. cerevisiae deletion strains, locus YLR330W, strain CHS5, hits give low values 1.01 | S. cerevisiae deletion strains, locus YLR342W, strain FKS1 (second series), hits give low values 1.05 | S. cerevisiae deletion strains, locus YLR357W, strain rsc2, hits give low values 0.859 | S. cerevisiae deletion strains, locus YLR370C, strain arc18, hits give low values 0.917 | S. cerevisiae deletion strains, locus YLR384C, strain iki3, hits give low values 0.954 | S. cerevisiae deletion strains, locus YML016C, strain PPZ1, hits give low values 1.01 | S. cerevisiae deletion strains, locus YML120C, strain ndi1, hits give low values 0.943 | S. cerevisiae deletion strains, locus YMR125W, strain sto1, hits give low values 0.94 | S. cerevisiae deletion strains, locus YMR129W, hits give low values 0.947 | S. cerevisiae deletion strains, locus YMR205C, strain PFK2, hits give low values 0.948 | S. cerevisiae deletion strains, locus YMR231W, strain pep5, hits give low values 0.942 | S. cerevisiae deletion strains, locus YMR263W, strain SAP30, hits give low values 1 | S. cerevisiae deletion strains, locus YMR307W, strain GAS1, hits give low values 1.18 | S. cerevisiae deletion strains, locus YNL067W, strain RPL9B, hits give low values 1.01 | S. cerevisiae deletion strains, locus YNL128W, strain TEP1, hits give low values 0.993 | S. cerevisiae deletion strains, locus YNL153C, strain GIM3, hits give low values 1.01 | S. cerevisiae deletion strains, locus YNL183C, strain NPR1, hits give low values 0.896 | S. cerevisiae deletion strains, locus YNL209W, strain ssb2, hits give low values 0.93 | S. cerevisiae deletion strains, locus YNL233W, strain BNI4, hits give low values 1.02 | S. cerevisiae deletion strains, locus YNL248C, strain rpa49, hits give low values 0.948 | S. cerevisiae deletion strains, locus YNL250W, strain rad50, hits give low values 0.992 | S. cerevisiae deletion strains, locus YNL271C, strain bni1, hits give low values 0.997 | S. cerevisiae deletion strains, locus YNL298W, strain CLA4, hits give low values 0.995 | S. cerevisiae deletion strains, locus YNL322C, strain KRE1, hits give low values 1 | S. cerevisiae deletion strains, locus YNR049C, strain mso1, hits give low values 0.956 | S. cerevisiae deletion strains, locus YOL006C, strain TOP1, hits give low values 1.02 | S. cerevisiae deletion strains, locus YOR001W, strain rrp6, hits give low values 0.952 | S. cerevisiae deletion strains, locus YOR061W, strain CKA2, hits give low values 0.996 | S. cerevisiae deletion strains, locus YOR069W, strain VPS5, hits give low values 1 | S. cerevisiae deletion strains, locus YOR070C, strain gyp1, hits give low values 0.932 | S. cerevisiae deletion strains, locus YOR080W, strain dia2, hits give low values 0.938 | S. cerevisiae deletion strains, locus YOR083W, strain WHI5, hits give low values 0.918 | S. cerevisiae deletion strains, locus YOR106W, strain vam3, hits give low values 0.905 | S. cerevisiae deletion strains, locus YOR184W, strain ser1, hits give low values 1.02 | S. cerevisiae deletion strains, locus YOR231W, strain MKK1, hits give low values 0.95 | S. cerevisiae deletion strains, locus YOR270C, strain vph1, hits give low values 0.925 | S. cerevisiae deletion strains, locus YOR290C, strain snf2, hits give low values 0.927 | S. cerevisiae deletion strains, locus YPL055C, strain LGE1, hits give low values 1.01 | S. cerevisiae deletion strains, locus YPL078C, strain atp4, hits give low values 0.899 | S. cerevisiae deletion strains, locus YPL106C, strain sse1, hits give low values 0.989 | S. cerevisiae deletion strains, locus YPL241C, strain CIN2, hits give low values 1.05 | S. cerevisiae deletion strains, locus YPL256C, strain CLN2, hits give low values 0.955 | S. cerevisiae deletion strains, locus YPR141C, strain kar3, hits give low values 0.997 | S. cerevisiae strains, strain wild type, hits give low values 0.998
